Measurements from the supplement of paper PMC6522484.
± gives the standard deviation of the averaged measurements.

Experiments:
DLD1 [1] = assay: cell viability (CellTiter-Glo) relative to plate median (fraction of plate median); higher = more viable cells; settings: 5 µM; treatment time 24 h; reporter: 7TFP
Method in brief: (§1)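 Stable lentiviral TCF/Wnt firefly luciferase reporters (7TFP or TCF4/Wnt) were present in the colorectal cancer cell lines used. These cells received library compounds at a final 5 µM for 24 h, and parallel plates were read for firefly luciferase or CellTiterGlo luminescence. Each well was normalised to the plate median, and the value reported is the mean of two independent replicates.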

HCT116 = assay: as above; settings: 5 µM; treatment time 24 h; reporter: TCF4/Wnt
Method in brief: as §1

SW480 [2] = assay: as above; settings: 5 µM; treatment time 24 h; reporter: 7TFP
Method in brief: as §1

DLD1 [3] = assay: TCF/Wnt firefly luciferase reporter signal relative to plate median (fraction of plate median); higher = higher Wnt reporter signal; settings: 5 µM; treatment time 24 h; reporter: 7TFP
Method in brief: as §1

SW480 [4] = assay: as above; settings: 5 µM; treatment time 24 h; reporter: 7TFP
Method in brief: as §1

SMILES | cell viability (DLD1 [1]) | cell viability (HCT116) | cell viability (SW480 [2]) | TCF/Wnt firefly luciferase reporter signal (DLD1 [3]) | TCF/Wnt firefly luciferase reporter signal (SW480 [4])
CC1(C)C=CC(=O)[C@@]2(C)C1CC(=O)[C@]1(C)C2CC[C@@]2(C)[C@H](c3ccoc3)OC(=O)C3OC321 (stereo not given in full) | 1 ± 0.012 | 0.71 ± 0.61 | 0.998 ± 0.018 | 0.99 ± 0.029 | 0.854 ± 0.13
COc1ccc(-c2c(O)c3c(OC)c4c(cc3oc2=O)OC(C)(C)C=C4)cc1 | 1.01 | 0.968 ± 0.088 | 0.9495 ± 0.0092 | 1.07 ± 0.014 | 1.07 ± 0.035
COc1c2ccoc2cc2oc(=O)ccc12 | 1.02 ± 0.046 | 0.946 ± 0.018 | 0.978 ± 0.015 | 0.984 ± 0.093 | 1.01 ± 0.028
CNc1ccccc1C(=O)N1CCc2c([nH]c3ccccc23)C1=O | 1.03 ± 0.043 | 0.996 ± 0.1 | 0.994 ± 0.0085 | 1.14 | 1.09 ± 0.14
CC[C@H]1OC(=O)C[C@@H](O)[C@H](C)[C@@H](O[C@@H]2O[C@H](C)[C@@H](O[C@H]3C[C@@](C)(O)[C@@H](O)[C@H](C)O3)[C@H](N(C)C)[C@H]2O)[C@@H](CC=O)C[C@@H](C)C(=O)/C=C/C(C)=C/[C@@H]1CO[C@@H]1O[C@H](C)[C@@H](O)[C@@H](OC)[C@H]1OC | 0.947 ± 0.046 | 1.08 ± 0.021 | 1.07 ± 0.021 | 1.1 ± 0.099 | 1.035 ± 0.0071
CC(C)NCC(O)COc1ccc(CC(N)=O)cc1 (stereo not given) | 1.07 ± 0.057 | 0.932 ± 0.016 | 1.02 ± 0.066 | 0.971 ± 0.055 | 1.07 ± 0.064
CC(=O)O[C@H]1CC[C@]2(C)C3=CC(=O)[C@@]4(C)C(C[C@@H]5OC6(OCC(C)CC6Br)[C@@H](C)[C@@H]54)C3CC[C@H]2C1 (stereo partly drawn) [3beta-ACETOXY-23-BROMO-ISOALLOSPIROST-9 (11)-ENE-12-ONE] | 1.04 ± 0.042 | 1.11 ± 0.092 | 1.03 ± 0.05 | 1.12 ± 0.099 | 1.1 ± 0.035
CO[C@@H]1[C@@H](OC(N)=O)[C@@H](O)[C@H](Oc2ccc3c(O)c(NC(=O)c4ccc(O)c(CC=C(C)C)c4)c(=O)oc3c2C)OC1(C)C | 0.988 ± 0.088 | 0.8935 ± 0.005 | 1.004 ± 0.0085 | 1.27 ± 0.05 | 1.14
Oc1ncnc2[nH]ncc12 | 0.939 ± 0.063 | 1.05 ± 0.12 | 1.07 ± 0.057 | 1.03 | 0.961 ± 0.11
Nc1nc(N)c2nc(-c3ccccc3)c(N)nc2n1 | 0.843 ± 0.047 | 0.898 ± 0.0042 | 0.956 ± 0.037 | 1.11 ± 0.085 | 1.05 ± 0.028
COc1cc(C/C=C/c2ccccc2)c(OC)cc1O | 1.02 ± 0.055 | 1.06 ± 0.093 | 1.03 ± 0.042 | 1.05 ± 0.22 | 1.04 ± 0.035
C[N+](C)(C)CCOP(=O)(O)OP(=O)([O-])OC[C@H]1O[C@@H](n2ccc(N)nc2=O)[C@H](O)[C@@H]1O | 0.923 ± 0.1 | 0.942 ± 0.016 | 1.01 ± 0.017 | 1.01 ± 0.096 | 1.04 ± 0.028
CC[C@H](C)[C@H](N)C1=N[C@H](C(=O)N[C@@H](CC(C)C)C(=O)N[C@H](CCC(=O)O)C(=O)N[C@H](C(=O)N[C@H]2CCCCNC(=O)[C@H](CC(N)=O)NC(=O)[C@@H](CC(=O)O)NC(=O)[C@H](Cc3cnc[nH]3)NC(=O)[C@@H](Cc3ccccc3)NC(=O)[C@H]([C@@H](C)CC)NC(=O)[C@@H](CCCN)NC2=O)[C@@H](C)CC)CS1 | 1.05 ± 0.05 | 1.03 ± 0.021 | 0.992 ± 0.04 | 1.03 ± 0.042 | 1.03 ± 0.021
CN1CCN(CCCN2c3ccccc3Sc3ccc(Cl)cc32)CC1 | 1.02 ± 0.13 | 0.941 ± 0.098 | 1.09 ± 0.064 | 1.03 ± 0.054 | 0.929 ± 0.042
COc1ccc(C(=O)c2ccc(O)cc2)c(O)c1O | 1.015 ± 0.0071 | 0.971 ± 0.028 | 1.04 ± 0.078 | 1.03 ± 0.028 | 1.06 ± 0.057
CCN(CC)CCNC(=O)c1cc(Cl)c(N)cc1OC | 1 ± 0.037 | 1.04 ± 0.066 | 0.993 ± 0.025 | 1.14 ± 0.05 | 1 ± 0.069
OC[C@H]1O[C@@H](Oc2ccc(O)cc2)[C@H](O)[C@@H](O)[C@@H]1O | 0.965 ± 0.04 | 0.989 ± 0.072 | 0.936 ± 0.018 | 0.963 ± 0.095 | 0.975 ± 0.033

SMILES | cell viability (DLD1 [1]) | cell viability (HCT116) | cell viability (SW480 [2]) | TCF/Wnt firefly luciferase reporter signal (DLD1 [3]) | TCF/Wnt firefly luciferase reporter signal (SW480 [4])
O=C(O)C1=C(CSc2nnnn2CS(=O)(=O)O)CS[C@@H]2[C@H](NC(=O)[C@H](O)c3ccccc3)C(=O)N12 | 0.951 ± 0.025 | 1.05 ± 0.071 | 0.973 ± 0.052 | 0.915 ± 0.023 | 0.968 ± 0.04
OC[C@@H](O)[C@@H](O[C@@H]1O[C@H](CO)[C@@H](O)[C@H](O)[C@H]1O)[C@H](O)[C@@H](O)CO | 0.959 ± 0.058 | 1.01 ± 0.058 | 1.01 ± 0.03 | 1.08 ± 0.12 | 1.11 ± 0.014
CC(C)COCC(CN(Cc1ccccc1)c1ccccc1)N1CCCC1 (stereo not given) | 1.06 ± 0.088 | 1 ± 0.064 | 1.02 ± 0.06 | 0.901 ± 0.084 | 0.937 ± 0.085
C=C(C)[C@@H]1C[C@H]2O[C@](O)(C/C(C)=C\C(=O)/C=C(/C)C[C@@H]3OC(=O)[C@]24O[C@@H]34)[C@H]1O [bipinnatolide F] | 1.02 ± 0.028 | 0.943 ± 0.018 | 0.94 ± 0.074 | 1.01 ± 0.059 | 0.994 ± 0.023
C=CCCCCCCCCCCCc1ccco1 | 0.98 ± 0.085 | 1 ± 0.069 | 1.01 ± 0.035 | 0.854 ± 0.0099 | 0.957 ± 0.028
O=C(CCCN1CCN(c2ccccn2)CC1)c1ccc(F)cc1 | 1.03 ± 0.028 | 0.963 ± 0.12 | 0.994 ± 0.023 | 0.985 ± 0.064 | 1.01 ± 0.028
OCCc1ccccc1 | 0.986 | 0.995 ± 0.05 | 0.959 ± 0.03 | 1.16 ± 0.085 | 1.12 ± 0.092
O=C(O)C1CCCNC1 (stereo not given) | 0.994 ± 0.023 | 1 ± 0.071 | 0.948 ± 0.067 | 1.03 ± 0.065 | 0.938 ± 0.13
CC(=O)OCC(=O)[C@@]1(O)CC[C@H]2[C@@H]3CC[C@@H]4C[C@H](O)CC[C@]4(C)[C@H]3C(=O)C[C@@]21C | 0.905 ± 0.11 | 1 ± 0.071 | 0.939 ± 0.011 | 0.968 ± 0.036 | 0.885 ± 0.019
Cc1cc(C)nc(NS(=O)(=O)c2ccc(N)cc2)n1 | 1.07 ± 0.11 | 0.975 ± 0.078 | 1.03 ± 0.047 | 1.025 ± 0.0071 | 1.08 ± 0.05
O=C(O)c1cccnc1C(=O)O | 1.07 ± 0.021 | 1.095 ± 0.0071 | 1.03 ± 0.014 | 1.04 ± 0.15 | 1.1 ± 0.085
C[N+]1(CCCCC[N+]2(C)CCCC2)CCCC1 | 0.998 ± 0.018 | 1.01 ± 0.039 | 0.995 ± 0.064 | 0.888 ± 0.21 | 0.98 ± 0.071
C[C@@H]1O[C@@H](O[C@H]2[C@H](Oc3cc(O)c4c(=O)cc(-c5ccc(O)cc5)oc4c3)O[C@H](CO)[C@@H](O)[C@@H]2O)[C@H](O)[C@H](O)[C@H]1O | 1.04 ± 0.035 | 1.03 ± 0.054 | 0.98 ± 0.015 | 0.989 ± 0.013 | 1.02 ± 0.079
Cc1ccsc1/C=C/C1=NCCCN1C | 0.843 ± 0.058 | 0.864 ± 0.044 | 0.9765 ± 0.00071 | 1.04 ± 0.021 | 1 ± 0.083
CCCCOc1ccc(C(=O)CCN2CCCCC2)cc1 | 0.832 ± 0.12 | 0.87 ± 0.033 | 0.931 ± 0.045 | 1.09 ± 0.23 | 1.17 ± 0.092
O=C(/C=C/c1ccc(O)c(O)c1)OCCc1ccccc1 | 0.892 ± 0.031 | 0.94 ± 0.039 | 0.963 ± 0.023 | 0.948 ± 0.059 | 0.9925 ± 0.0078
